In PubChem BioAssay (Tox21):
Where “and” joins values, the source holds several entries; their conditions need not be identical. Equal entries are not always repeated. Inconclusive results are not listed. Where a call stands in place of a potency, no number is given. Where a structure was tested more than once in an assay, its records may differ in their call. Calls of active or inactive are those of the source. Calls follow the shape of the dose curve; as a rule, active = well fitted cell-killing curve with a large enough effect in the repeat runs; inconclusive = weak or mixed curves, or effect the other way; inactive = flat fitted curve, though single readings scatter.
Potency is read from the fitted curve at half-maximal effect.

Test: qHTS assay to identify small molecule that activate the aryl hydrocarbon receptor (AhR) signaling pathway - cell viability counter screen (AID 743086); also: nearly all actives have a fitted effect of over 45% in size;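 as to viability change, negative = cytotoxic: HepG2 liver cells carrying the AhR DRE luciferase reporter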
Conditions: HepG2-AhR-luc viability, CellTiter-Fluor, 24 h; series mostly up to 70.3 µM; viability change, negative = cytotoxic: at the top concentration
Text: U.S. Tox21 Program National Center for Advancing Translational Sciences [NCATS] NIH Chemical Genomics Center [NCGC] U.S. Environmental Protection Agency [EPA] National Institutes of Environmental Health Sciences [NIEHS] National Toxicology Program [NTP] U.S. Food and Drug Administration [FDA] Tox21 Assay overview: The Aryl hydrocarbon Receptor (AhR), a member of the family of basic helix-loop-helix transcription factors, is crucial to adaptive responses to environmental changes. AhR mediates cellular responses to environmental pollutants such as aromatic hydrocarbons through induction of phase I and II enzymes but also interacts with other nuclear receptor signaling pathways A cell based HepG2-AhR-luc assay (HG2L7.5c1 cell line, developed by Dr. Michael S. Denison, University of California at Davis) was used to assess the activation of AhR. HepG2 (human hepatocellular carcinoma) cells were stably transfected with an Ah receptor-responsive firefly luciferase reporter gene plasmid containing 20 dioxin responsive elements and luciferase reporter gene. Increased luciferase activity can be used to identify the compounds that induce AhR activation. The cytotoxicity of the compounds screened against the HepG2-AhR-luc cell line was tested in parallel by measuring the cell viability using CellTiter-Fluor assay in the same wells.
Tox21 Assay Protocol Summary: 4000 cells in 5 uL/well were dispensed into white wall/solid bottom 1536-well plates using a Multidrop Combi (Thermo Fisher Scientific Inc., Waltham, MA) dispenser. After the assay plates were incubated at 37C for 5 h, 23 nL of compound or DMSO vehicle was transferred to the assay plates by a pintool station (Kalypsys, San Diego, CA). The plates were incubated at 37C for 24 hr. For cell viability measurement, 1 ul/well of CellTiter-Fluor reagent (Promega, Madison, WI) was added into the assay plates using a Flying Reagent Dispenser (FRD) (Aurora Discovery, CA),and then the assay plates were incubated at 37C for 30 min. The fluorescence intensity in the plates was measured using a ViewLux plate reader (PerkinElmer, Shelton, CT), followed by the addition of 4 uL of ONE-Glo Luciferase Assay reagent (Promega) using an FRD (Aurora Discovery). After the assay plates were incubated at room temperature for 30 min, luminescence intensity was measured using a ViewLux plate reader (Perkin Elmer).
For `CN(C)C(=O)Nc1ccc(Cl)cc1`, the Potency was “inactive”.
For `CNC(=O)Oc1cccc2c1OC(C)(C)O2`, the Potency was “inactive”.
In the case of `CCOP(=S)(OCC)O/N=C(\C#N)c1ccccc1`, the Potency is reported as “inactive”.
With `CCC(C)(c1ccc(O)cc1)c1ccc(O)cc1` the Potency was “inactive”.
In the case of `CC(C)=CC1C(C(=O)OCc2coc(Cc3ccccc3)c2)C1(C)C` (stereo not given), the Potency is reported as “inactive”.
With `CCc1cccc(CC)c1N(COC)C(=O)CCl` the Potency was “inactive”.
With `Cc1ccc2c(c1N)C(=O)c1ccccc1C2=O` the Potency was 27.3 µM (active).
With `O=[N+]([O-])c1ccc(O)c([N+](=O)[O-])c1` the Potency was 38.7 µM (active).
In the case of `Cc1c(COC(=O)[C@@H]2[C@H](/C=C(\Cl)C(F)(F)F)C2(C)C)cccc1-c1ccccc1`, the Potency is reported as “inactive”.
With `CC(C)NC(C)C` the Potency was “inactive”.
With `c1ccc(-c2cccc(-c3ccccc3)c2)cc1` the Potency was “inactive”.
With `O=C(NC(=O)c1c(F)cccc1F)Nc1ccc(Cl)cc1` the Potency was “inactive”.
With `CC(C)(c1cc(Cl)c(O)c(Cl)c1)c1cc(Cl)c(O)c(Cl)c1` the Potency was “inactive”.
With `COP(=S)(OC)Oc1cc(Cl)c(Cl)cc1Cl` the Potency was “inactive”.
In the case of `CC(C)Oc1cc(-n2nc(C(C)(C)C)oc2=O)c(Cl)cc1Cl`, the “viability change, negative = cytotoxic” value is reported as -7.19% (inactive).
In the case of `COC(=O)c1sccc1S(=O)(=O)NC(=O)Nc1nc(C)nc(OC)n1`, the Potency is reported as “inactive”.
In the case of `C=C(C)C(=O)OCC1CO1` (stereo not given), the Potency is reported as “inactive”.
For `CCC(C)(C)c1ccc(O)cc1`, the Potency was “inactive”.
In the case of `Brc1ccc(Oc2cc(Br)c(Br)cc2Br)c(Br)c1`, the Potency is reported as “inactive”.
For `CNC(=O)N(C)c1nnc(C(C)(C)C)s1`, the Potency was “inactive”.
With `CCOC(=S)S` the Potency was “inactive”.
With `Nc1cccnc1` the Potency was “inactive”.
For `O=c1oc2ccccc2c(O)c1C(CC(O)c1ccc(-c2ccc(Br)cc2)cc1)c1ccccc1` (stereo not given), the Potency was “inactive”.
For `O=Cc1ccco1`, the Potency was “inactive”.
For `C=C(C)[C@H]1Cc2c(ccc3c2O[C@@H]2COc4cc(OC)c(OC)cc4[C@@H]2C3=O)O1`, the Potency was “inactive and 39.1 µM (active) and 21.7 µM (active)”.
For `O=[N+]([O-])c1c(Cl)c(Cl)c(Cl)c(Cl)c1Cl`, the Potency was “inactive”.
In the case of `CCN(N=O)C(N)=O`, the Potency is reported as “inactive”.
For `COc1ccc(C=O)cc1`, the Potency was “inactive”.
For `c1ccc(NNc2ccccc2)cc1`, the Potency was “inactive”.
With `CCC(CC)Nc1c([N+](=O)[O-])cc(C)c(C)c1[N+](=O)[O-]` the Potency was “inactive”.
For `CC(O)CCO` (stereo not given), the Potency was “inactive”.
For `O=C(Nc1ccc(Br)cc1)c1cc(Br)cc(Br)c1O`, the Potency was “inactive”.
With `O=S(=O)(Oc1ccc(Cl)cc1)c1ccc(Cl)cc1` the Potency was “inactive”.
With `CCOC(=O)C(C)OC(=O)c1cc(Oc2ccc(C(F)(F)F)cc2Cl)ccc1[N+](=O)[O-]` (stereo not given) the Potency was “inactive”.
With `CCC(C)c1ccc(O)cc1` (stereo not given) the Potency was “inactive”.
With `c1nc[nH]n1` the Potency was “inactive”.
For `CC1(C)C(C=C(Cl)Cl)C1C(=O)OC(C#N)c1cccc(Oc2ccccc2)c1` (stereo not given), the Potency was “inactive”.
With `O=C(CCl)c1ccccc1` the Potency was “inactive”.
For `N#CC(Br)Br`, the Potency was “inactive”.
In the case of `CCCCC(CC)COC(=O)Cl` (stereo not given), the Potency is reported as “inactive”.
